Assay results: the supplement of paper PMC8728848
Only a selection was taken, and the strongest signals are over-represented in it overall.

Experiments:
Test in all cases: glycan array binding signal (z-score within array); higher = stronger binding
Conditions in all cases: glycan notation: IUPAC condensed, linker removed
[1] = molecular target: Fuc(a1-2)Gal(b1-3)GalNAc(b1-4)[Neu5Ac(a2-3)]Gal(b1-4)Glc
Outline: (§1)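 Negative Z-scores can be read as non-binding. The Z-score is calculated within each array and then averaged across arrays of one protein sequence at different concentrations or buffers and across linkers. Arrays, 3228 in all, were curated from the Consortium for Functional Glycomics database and kept only where the protein sequence was available.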

Fuc(a1-2)Gal(b1-3)GlcNAc = molecular target: Fuc(a1-2)Gal(b1-3)GlcNAc
Outline: as §1

Fuc(a1-2)Gal(b1-4)Glc = molecular target: Fuc(a1-2)Gal(b1-4)Glc
Outline: as §1

[2] = molecular target: Fuc(a1-2)Gal(b1-4)GlcNAc6S
Outline: as §1

[3] = molecular target: Fuc(a1-2)Gal(b1-4)[Fuc(a1-3)]GlcNAc(b1-2)Man(a1-3)[Fuc(a1-2)Gal(b1-4)[Fuc(a1-3)]GlcNAc(b1-2)Man(a1-6)]Man(b1-4)GlcNAc(b1-4)[Fuc(a1-6)]GlcNAc
Outline: as §1

[4] = molecular target: Fuc(a1-2)[Gal(a1-3)]Gal(b1-3)GlcNAc
Outline: as §1

[5] = molecular target: Fuc(a1-2)[Gal(a1-3)]Gal(b1-3)GlcNAc(b1-2)Man(a1-3)[Fuc(a1-2)[Gal(a1-3)]Gal(b1-3)GlcNAc(b1-2)Man(a1-6)]Man(b1-4)GlcNAc(b1-4)GlcNAc
Outline: as §1

[6] = molecular target: Fuc(a1-2)[Gal(a1-3)]Gal(b1-4)Glc
Outline: as §1

[7] = molecular target: Fuc(a1-2)[Gal(a1-3)]Gal(b1-4)GlcNAc
Outline: as §1

[8] = molecular target: Fuc(a1-2)[Gal(a1-3)]Gal(b1-4)GlcNAc(b1-2)Man
Outline: as §1

[9] = molecular target: Fuc(a1-2)[Gal(a1-3)]Gal(b1-4)GlcNAc(b1-2)Man(a1-3)[Fuc(a1-2)[Gal(a1-3)]Gal(b1-4)GlcNAc(b1-2)Man(a1-6)]Man(b1-4)GlcNAc(b1-4)[Fuc(a1-6)]GlcNAc
Outline: as §1

[10] = molecular target: Fuc(a1-2)[Gal(a1-3)]Gal(b1-4)GlcNAc(b1-6)GalNAc
Outline: as §1

[11] = molecular target: Fuc(a1-2)[GalNAc(a1-3)]Gal(b1-3)GlcNAc
Outline: as §1

[12] = molecular target: Fuc(a1-2)[GalNAc(a1-3)]Gal(b1-4)GlcNAc(b1-2)Man
Outline: as §1

[13] = molecular target: Fuc(a1-2)[GalNAc(a1-4)]Gal(b1-4)GlcNAc
Outline: as §1

[14] = molecular target: Fuc(a1-3)[Gal(b1-4)]GlcNAc(b1-6)[Gal(b1-3)GlcNAc(b1-3)]Gal(b1-4)Glc
Outline: as §1

[15] = molecular target: Fuc(a1-3)[Gal3S(b1-4)]GlcNAc
Outline: as §1

[16] = molecular target: Gal(a1-3)Gal(b1-3)[Fuc(a1-4)]GlcNAc(b1-2)Man(a1-3)[Gal(a1-3)Gal(b1-3)[Fuc(a1-4)]GlcNAc(b1-2)Man(a1-6)]Man(b1-4)GlcNAc(b1-4)GlcNAc
Outline: as §1

[17] = molecular target: Gal(a1-3)Gal(b1-4)GlcNAc(b1-2)Man
Outline: as §1

Gal(a1-3)GalNAc = molecular target: Gal(a1-3)GalNAc
Outline: as §1

[18] = molecular target: Gal(a1-4)Gal(b1-3)GlcNAc(b1-2)Man(a1-3)[Gal(a1-4)Gal(b1-3)GlcNAc(b1-2)Man(a1-6)]Man(b1-4)GlcNAc(b1-4)GlcNAc
Outline: as §1

Gal(b1-2)Gal = molecular target: Gal(b1-2)Gal
Outline: as §1

[19] = molecular target: Gal(b1-3)GlcNAc(b1-3)Gal(b1-4)[Fuc(a1-3)]GlcNAc
Outline: as §1

[20] = molecular target: Gal(b1-3)[Fuc(a1-4)]GlcNAc(b1-6)GalNAc
Outline: as §1

[21] = molecular target: Gal(b1-4)GlcNAc(b1-2)Man(a1-3)[Gal(b1-4)GlcNAc(b1-2)Man(a1-6)][GlcNAc(b1-4)]Man(b1-4)GlcNAc(b1-4)[Fuc(a1-6)]GlcNAc
Outline: as §1

[22] = molecular target: Gal(b1-4)GlcNAc(b1-2)Man(a1-6)[GlcNAc(b1-2)Man(a1-3)]Man(b1-4)GlcNAc(b1-4)GlcNAc
Outline: as §1

[23] = molecular target: Gal(b1-4)GlcNAc(b1-3)Gal(b1-4)GlcNAc(b1-3)Gal(b1-4)GlcNAc
Outline: as §1

B1: Gal 8 (Mus musculus), Q9JL15 (protein)
chain: MGGSHHHHHHGMASMLSLNNLQNIIYNPIIPYVGTITEQLKPGSLIVIRGHVPKDSERFQVDFQLGNSLKPRADVAFHFNPRFKRSSCIVCNTLTQEKWGWEEITYDMPFRKEKSFEIVFMVLKNKFQVAVNGRHVLLYAHRISPEQIDTVGIYGKVNIHSIGFRFSSASALPHTLGDLQSMETSALGLTQINRENIQKPGKLQLSLPFEARLNASMGPGRTVVIKGEVNTNARSFNVDLVAGKTRDIALHLNPRLNVKAFVRNSFLQDAWGEEERNITCFPFSSGMYFEMIIYCDVREFKVAINGVHSLEYKHRFKDLSSIDTLSVDGDIRLLDVRSW
- glycan array binding signal (z-score) [1]: -0.259
- glycan array binding signal (z-score) (Fuc(a1-2)Gal(b1-3)GlcNAc): 0.14
- glycan array binding signal (z-score) (Fuc(a1-2)Gal(b1-4)Glc): 0.021
- glycan array binding signal (z-score) [2]: -0.038
- glycan array binding signal (z-score) [3]: -0.529
- glycan array binding signal (z-score) [4]: 3.88
- glycan array binding signal (z-score) [5]: 3.71
- glycan array binding signal (z-score) [6]: 2.26
- glycan array binding signal (z-score) [7]: 3.76
- glycan array binding signal (z-score) [8]: 2.84
- glycan array binding signal (z-score) [9]: 3.64
- glycan array binding signal (z-score) [10]: -0.535
- glycan array binding signal (z-score) [11]: 1
- glycan array binding signal (z-score) [12]: 3.48
- glycan array binding signal (z-score) [13]: -0.537
- glycan array binding signal (z-score) [14]: 0.008
- glycan array binding signal (z-score) [15]: -0.521
- glycan array binding signal (z-score) [16]: -0.204
- glycan array binding signal (z-score) [17]: 0.378
- glycan array binding signal (z-score) (Gal(a1-3)GalNAc): -0.533
- glycan array binding signal (z-score) [18]: -0.534
- glycan array binding signal (z-score) (Gal(b1-2)Gal): -0.521
- glycan array binding signal (z-score) [19]: 0.099
- glycan array binding signal (z-score) [20]: -0.515
- glycan array binding signal (z-score) [21]: -0.123
- glycan array binding signal (z-score) [22]: -0.108
- glycan array binding signal (z-score) [23]: 0.937
